# The list shows a part of the results. The source made the active and inactive calls.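 The calls were made as follows: active = mean inhibition above the hit cutoff derived in the earlier primary screen (cut at about 25% in these data); inactive = the rest.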
# Assay: reduced survival of JAK2V617F-driven Ba/F3 cells – cell-based, Ba/F3 EpoR-JAK2V617F, luminescence, triplicate, JAK2V617F inhibitor project, confirmation (AID 1521);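 also: 0% = DMSO-treated cells and 100% = JAK inhibitor I control wells; higher means lower luminescence from reduced cell ATP and viability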
# Conditions: Ba/F3 EpoR-JAK2V617F viability, CellTiter-Glo luminescence; at 5.6 µM; hits give high values
smiles,measurement,value
CN(C)CC1Oc2ccccc2OC1(O)c1ccccc1 (stereo unspecified),inhibition,98.7% (active)

# Source: PubChem BioAssay AID1521 (The Scripps Research Institute Molecular Screening Center, 2009)
